Assay outcomes (PubChem)
A selection: hits, their analogues and other compounds. The true share with any hit is near 32%.
PostGolgi ctrl = yeast control strain growth, post-Golgi counter-screen; inhibition, % at 10 µM; 5% of 98,000 active; efflux-deficient yeast background strain, growth absorbance A615, 16 h
CYP2C19 inhib = inhibitors of human CYP2C19; P33261; CYP2C19 Supersomes, luciferin-H EGE luminescence, 30 min; inhibition, % at 5 µM; 21% of 96,000 active; AID 778;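 active = CYP2C19 inhibition above a set limit at 5 µM in the primary screen, cut at about 50% in these data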;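 also: plate controls were negative control wells for no effect and 2.5 mM tranylcypromine positive control for full effect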
Target sequence (P33261 whole entry, looked up): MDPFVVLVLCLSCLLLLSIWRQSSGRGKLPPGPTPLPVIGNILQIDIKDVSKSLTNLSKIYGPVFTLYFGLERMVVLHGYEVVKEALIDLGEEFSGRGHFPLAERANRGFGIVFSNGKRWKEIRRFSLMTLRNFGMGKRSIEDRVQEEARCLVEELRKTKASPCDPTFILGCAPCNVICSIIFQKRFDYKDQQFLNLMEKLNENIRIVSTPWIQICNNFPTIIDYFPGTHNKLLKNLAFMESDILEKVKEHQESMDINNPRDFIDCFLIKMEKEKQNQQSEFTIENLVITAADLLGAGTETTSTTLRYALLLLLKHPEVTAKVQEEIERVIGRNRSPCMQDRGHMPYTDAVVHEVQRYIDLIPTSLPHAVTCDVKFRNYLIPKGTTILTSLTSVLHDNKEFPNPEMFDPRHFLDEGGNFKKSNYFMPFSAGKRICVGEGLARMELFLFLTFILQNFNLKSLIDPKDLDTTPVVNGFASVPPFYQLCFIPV
CYP2C19 act = cytochrome P450 2C19 (human) activation | P33261 | recombinant CYP2C19, luciferin-H EGE luminescence; hits give high values; 0 = fully inhibited enzyme, 1 = untreated enzyme | activation factor at 5 µM | 96,000 tested, under 10 active;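 active = activation factor of at least 2 at 5 µM in the primary screen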;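 also: 0 = wells with 2.5 mM tranylcypromine and 1 = vehicle-only wells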
CYP2C9 activ = CYP2C9 (human) activation. P11712. recombinant CYP2C9, luciferin-H conversion, luminescence; hits give high values; factor 1 = untreated enzyme, 0 = blocked. activation factor at 5 µM. 1.4% of 96,000 active. AID 1024;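 active = activation factor of 2 or more for CYP2C9 at a 5 µM dose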;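 also: 0 = sulfaphenazole-blocked wells and 1 = vehicle-only wells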
PostGolgi yeast = growth inhibition of a yeast mutant, post-Golgi transport screen. post-Golgi transport phenotypic cell assay. inhibition, % at 10 µM. 0.9% of 98,000 active;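 also: yeast cells grown in 1536-well plates; yeast grown about 18 h at 30C before absorbance read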
CYP2C9 inh = human CYP2C9 inhibition. AID 777. inhibition, % at 5 µM. P11712. CYP2C9 Supersomes, luciferin-H conversion, luminescence. 20% of 96,000 active;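 active = blocking of liver enzyme CYP2C9 beyond about 50% at 5 µM, limit read from the data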
* = called active by the depositor. Rule as the data show it, unless noted: active = inhibition above about 30%; inactive = the rest.

Results for COCCNC(=O)C1(C)Oc2ccccc2NC1=O (stereo unspecified) ?
PostGolgi ctrl: -5; CYP2C19 inhib: 10; CYP2C19 act: 0.9; CYP2C9 activ: 0.9; PostGolgi yeast: -10; CYP2C9 inh: 11

What do the screens show for `O=C(NC1CCCCC1)C(c1ccccc1)N1CCCC1` (stereo unspecified)?
PostGolgi ctrl: 2; CYP2C19 inhib: 71*; CYP2C19 act: 0.3; CYP2C9 activ: 1.1; PostGolgi yeast: -6; CYP2C9 inh: -9

What do the screens show for `Cc1ccc2nc(NC(=O)CCn3c(=O)sc4ccccc43)sc2c1`?
PostGolgi ctrl: 70*; CYP2C19 inhib: -18; CYP2C19 act: 1.2; CYP2C9 activ: 0.4; PostGolgi yeast: 5; CYP2C9 inh: 58*

What do the screens show for `O=C1OCC(c2ccccc2)=C1c1ccc(S(=O)(=O)N2CCOCC2)s1`?
PostGolgi ctrl: -2; CYP2C19 inhib: 10; CYP2C19 act: 0.9; CYP2C9 activ: 0.8; PostGolgi yeast: -1; CYP2C9 inh: 24

How did S=C(NCc1ccccn1)Nc1ccc(Cl)cc1Cl do in these assays?
PostGolgi ctrl: -2; CYP2C19 inhib: 66*; CYP2C19 act: 0.3; CYP2C9 activ: 1; PostGolgi yeast: -5; CYP2C9 inh: 4

Results for Cc1nc2sc(C(c3cccc(F)c3)N3CCOCC3)c(O)n2n1 (stereo unspecified) ?
PostGolgi ctrl: 1; CYP2C19 inhib: 14; CYP2C19 act: 0.9; CYP2C9 activ: 1; PostGolgi yeast: -4; CYP2C9 inh: 1

How did C=CCC1c2cccc(C(=O)O)c2C(=O)N1c1ccc(Cl)cc1 (stereo unspecified) do in these assays?
PostGolgi ctrl: 12; CYP2C19 inhib: -33; CYP2C19 act: 1.3; CYP2C9 activ: 0.6; PostGolgi yeast: -7; CYP2C9 inh: 39

Results for CCOC(=O)CCCNC(=O)COc1ccccc1C#N ?
PostGolgi ctrl: 0; CYP2C19 inhib: 33; CYP2C19 act: 0.7; CYP2C9 activ: 1; PostGolgi yeast: -8; CYP2C9 inh: 3

Results for COc1ccc(C=O)cc1COc1c(F)c(F)cc(F)c1F ?
PostGolgi ctrl: 3; CYP2C19 inhib: 60*; CYP2C19 act: 0.4; CYP2C9 activ: 0.6; PostGolgi yeast: -8; CYP2C9 inh: 44

Results for Cc1ccc2nc(SCc3nnc(-c4ccccc4)o3)[nH]c2c1 ?
PostGolgi ctrl: 10; CYP2C19 inhib: 30; CYP2C19 act: 0.7; CYP2C9 activ: 0.5; PostGolgi yeast: -1; CYP2C9 inh: 51*

Results for COc1ccc2nc(NC(=O)CSC3=NCCS3)sc2c1 ?
PostGolgi ctrl: 15; CYP2C19 inhib: 64*; CYP2C19 act: 0.4; CYP2C9 activ: 0.7; PostGolgi yeast: 7; CYP2C9 inh: 29

What do the screens show for `COc1ccc(OC)c(CNC(=O)CCN2C(=O)COc3ccccc32)c1`?
PostGolgi ctrl: 12; CYP2C19 inhib: 70*; CYP2C19 act: 0.3; CYP2C9 activ: 1.3; PostGolgi yeast: -1; CYP2C9 inh: -34

What do the screens show for `Cc1ccc2nc(SCC(=O)c3cc(C)n(C)c3C)[nH]c2c1`?
PostGolgi ctrl: 33*; CYP2C19 inhib: 20; CYP2C19 act: 0.8; CYP2C9 activ: 0.4; PostGolgi yeast: 1; CYP2C9 inh: 57*

What do the screens show for `CCN(CC)S(=O)(=O)c1ccc2oc(C(=O)NC3CCCc4ccccc43)c(C)c2c1` (stereo unspecified)?
PostGolgi ctrl: 24; CYP2C19 inhib: 25; CYP2C19 act: 0.7; CYP2C9 activ: 0.4; PostGolgi yeast: 6; CYP2C9 inh: 59*

How did COC(=O)C1=C(C(=O)OC)SC2(S1)C(C(=O)OC)=C(C(=O)OC)SC1=C2c2cc(C)ccc2NC1(C)C do in these assays?
PostGolgi ctrl: 4; CYP2C19 inhib: 82*; CYP2C19 act: 0.2; CYP2C9 activ: 0.1; PostGolgi yeast: -4; CYP2C9 inh: 87*

Results for CCN(CC)S(=O)(=O)c1cccc(-c2nnc(SCC(=O)NC)n2CCc2ccccc2)c1 ?
PostGolgi ctrl: 3; CYP2C19 inhib: 45; CYP2C19 act: 0.6; CYP2C9 activ: 0.6; PostGolgi yeast: 4; CYP2C9 inh: 38

How did CC1CC(C)CN(c2ncnc3c2cnn3-c2ccc(Cl)cc2)C1 (stereo unspecified) do in these assays?
PostGolgi ctrl: 9; PostGolgi yeast: 9

How did Cn1c(SCc2nnc(-c3ccccc3Br)o2)nc2sc3c(c2c1=O)CCC3 do in these assays?
PostGolgi ctrl: 45*; CYP2C19 inhib: 77*; CYP2C19 act: 0.2; CYP2C9 activ: 0.1; PostGolgi yeast: -9; CYP2C9 inh: 94*

What do the screens show for `O=C(NC(=O)c1cccc(Cl)c1)OC[C@@H]1CCCN2CCCCC12` (stereo partly specified)?
PostGolgi ctrl: 2; CYP2C19 inhib: 2; CYP2C19 act: 1; CYP2C9 activ: 0.9; PostGolgi yeast: -6; CYP2C9 inh: 5

Results for COc1ccc(CN2C(=O)CN=C2Nc2cccc(C)c2C)cc1 ?
PostGolgi ctrl: 5; CYP2C19 inhib: 35; CYP2C19 act: 0.7; CYP2C9 activ: 0.6; PostGolgi yeast: -3; CYP2C9 inh: 40

What do the screens show for `COC(=O)c1ccc(NC(=O)CN(Cc2ccc(Cl)cc2)S(C)(=O)=O)cc1`?
PostGolgi ctrl: 0; CYP2C19 inhib: 95*; CYP2C19 act: 0.1; CYP2C9 activ: 0.2; PostGolgi yeast: 0; CYP2C9 inh: 82*

What do the screens show for `CCn1c(=O)cc(SCC(=O)Nc2cc(OC)c(OC)c(OC)c2)c2ccccc21`?
PostGolgi ctrl: 3; CYP2C19 inhib: 77*; CYP2C19 act: 0.2; CYP2C9 activ: 2.9*; PostGolgi yeast: -6; CYP2C9 inh: -188

Results for COC(=O)CSc1n[nH]c(-c2cccnc2)n1 ?
PostGolgi ctrl: -5; CYP2C19 inhib: -14; CYP2C19 act: 1.1; CYP2C9 activ: 1.1; PostGolgi yeast: 3; CYP2C9 inh: -11

What do the screens show for `CCn1c(SCC(=O)c2ccc(NS(=O)(=O)c3ccccc3)cc2)nnc1-c1cccs1`?
PostGolgi ctrl: 11; CYP2C19 inhib: 22; CYP2C19 act: 0.8; CYP2C9 activ: 0.1; PostGolgi yeast: 10; CYP2C9 inh: 94*

What do the screens show for `CC(C)(C)N1C(=O)Cc2c1nc(N)c1c(N)nc(N3CCCCC3CO)c(C#N)c21` (stereo unspecified)?
PostGolgi ctrl: -13; CYP2C19 inhib: 28; CYP2C19 act: 0.7; CYP2C9 activ: 0.2; PostGolgi yeast: 3; CYP2C9 inh: 75*

How did CCCCCc1ccc(S(=O)(=O)NCCc2ccncc2)cc1 do in these assays?
PostGolgi ctrl: 30; CYP2C19 inhib: 100*; CYP2C19 act: 0; CYP2C9 activ: 0; PostGolgi yeast: 10; CYP2C9 inh: 97*

What do the screens show for `Cc1ccc(/S(C)=N/S(=O)(=O)c2ccc(C)cc2)cc1` (stereo unspecified)?
PostGolgi ctrl: 7; CYP2C19 inhib: 28; CYP2C19 act: 0.7; CYP2C9 activ: 1.6; PostGolgi yeast: 1; CYP2C9 inh: -59

Results for CCOC(=O)c1nnn(-c2nonc2N)c1CN(CC)c1ccccc1 ?
PostGolgi ctrl: 5; CYP2C19 inhib: 99*; CYP2C19 act: 0; CYP2C9 activ: 0.1; PostGolgi yeast: -5; CYP2C9 inh: 89*

Results for Cc1nc(NC(=O)CC(C)C)sc1-c1csc(Nc2ccc(Cl)cc2Cl)n1 ?
PostGolgi ctrl: 5; CYP2C19 inhib: 1; CYP2C19 act: 1; CYP2C9 activ: 0.8; PostGolgi yeast: 3; CYP2C9 inh: 24

Results for CCn1cc(C(=O)NC2CCCCCC2)c2cc(OC)c(OC)cc2c1=O ?
PostGolgi ctrl: 2; CYP2C19 inhib: 4; CYP2C19 act: 1; CYP2C9 activ: 0.9; PostGolgi yeast: 0; CYP2C9 inh: 6
